Screening data deposited in PubChem by National Center for Advancing Translational Sciences (NCATS).
Pf growth 96h = P. falciparum growth inhibition at 96 hours; P. falciparum luciferase reporter growth, 96 h; Potency, µM (doses to about 28.7 µM), hits mostly inhibitors; hit rate 6.9% among 320,000
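96 h incubation, 37 C, 5% CO2, of luciferase-reporter P. falciparum-infected RBCs (2% hematocrit, 0.05% parasitemia final) with test compounds; endpoint luminescence.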
Shiga toxin inh = blocks Shiga toxin action in Vero cells | Vero cells, Shiga toxin protein synthesis inhibition reporter | inhibition, % at 38.7 µM | hit rate 9.2% among 290,000; in the data active = inhibition mostly above about 28%, no sharp cut-off; inactive = mostly below about 43%
Cycloheximide cs = counter-screen for Shiga toxin inhibitors: cycloheximide protein synthesis inhibition | cell reporter, cycloheximide protein synthesis inhibition counterscreen | max response, % | hit rate 12% among 300,000; in the data active = max response mostly above about 13%, no sharp cut-off; inactive = mostly below about 14%; also: read at 38.3 µM for the half of the compounds with a filed dose
Pf growth 48h = inhibits P. falciparum growth in the first generation, 48 h. P. falciparum luciferase growth in erythrocytes, 48 h. hit rate 5.9% among 310,000. Potency, µM (series often up to 28.7 µM), actives largely listed as inhibitors
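Erythrocytes infected with P. falciparum carrying an integrated firefly luciferase reporter (2% hematocrit, 0.1% parasitemia final) were exposed to compounds in RPMI 1640 with 0.5% Albumax at 37 C, 5% CO2. Growth inhibition was scored as reduced luminescence.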
LmPK inhibitor = LmPK (Leishmania mexicana) enzyme inhibition; hit rate 0.37% among 290,000; purified LmPK, Kinase-Glo ATP luminescence, 1 h; Potency, µM (titrated, usually from 57.5 µM), hits mostly inhibitors; Q27686
Target sequence (Q27686 whole entry, looked up): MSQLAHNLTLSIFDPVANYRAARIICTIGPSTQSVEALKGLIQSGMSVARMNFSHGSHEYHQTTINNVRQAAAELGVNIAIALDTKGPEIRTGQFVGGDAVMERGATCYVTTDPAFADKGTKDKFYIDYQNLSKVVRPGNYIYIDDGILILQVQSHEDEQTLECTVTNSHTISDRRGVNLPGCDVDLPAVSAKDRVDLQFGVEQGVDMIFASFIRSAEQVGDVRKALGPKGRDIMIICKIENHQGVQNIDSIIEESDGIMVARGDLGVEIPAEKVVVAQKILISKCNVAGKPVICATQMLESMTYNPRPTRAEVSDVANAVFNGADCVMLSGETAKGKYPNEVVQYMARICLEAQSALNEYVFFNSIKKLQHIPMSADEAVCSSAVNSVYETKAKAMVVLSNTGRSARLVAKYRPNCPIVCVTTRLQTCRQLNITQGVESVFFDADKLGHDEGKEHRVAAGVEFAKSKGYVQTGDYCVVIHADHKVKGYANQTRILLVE
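Purified LmPK (0.1 nM) with 0.5 mM PEP and 0.1 mM ADP in imidazole buffer pH 7.2 with MgCl2/KCl, 1 h at room temperature. ATP formed was read by luciferase luminescence and normalized to no-enzyme and uninhibited controls.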
A number is an active result; 0 = inactive; ? = inconclusive; - = no result given; [ ] = remark or other dose. Most compounds without a hit are left out; they make up all but 22% or so of the library. Unless noted, calls follow the shape of the dose curve; as a rule, active = well fitted inhibition curve with a large enough effect; inconclusive = small, poorly fitted or top-dose-only effect, or another doubt; inactive = no such curve, though single readings can be large or run the other way.

SMILES	Pf growth 96h	Shiga toxin inh	Cycloheximide cs	Pf growth 48h	LmPK inhibitor
CC1CCCN(C(=O)CSc2nc3ccccc3o2)C1 (stereo not given)	?	61	0	0	0
COc1ccc(CC(=O)Nc2ccc(-c3cn4ccccc4n3)cc2)cc1	-	112	25	0	0
CC1CC(C)CN(CCCCOc2ccc([N+](=O)[O-])cc2)C1 (stereo not given)	?	0	0	0	0
CC(C)c1ccc(NC(=O)CN2C(=O)NC(C)(C3CC3)C2=O)cc1 (stereo not given)	0	-	-	0	-
Cc1cccc(OCC(=O)N2CCN(C(=O)COc3ccc(Cl)cc3)CC2)c1	?	0	0	?	0
Cc1cc(C)c(C)c(S(=O)(=O)N2CCN(CC(=O)c3c(N)n(Cc4ccccc4)c(=O)n(C)c3=O)CC2)c1C	?	0	0	5.86µM	0
CCN(CC)S(=O)(=O)c1ccc(-c2nnco2)cc1	13.1µM	0	0	0	0
Cc1cc(OCCCCNC(C)C)cc(C(C)C)c1	6.6µM	0	0	?	0
CCOc1ccc(NC(=O)CC2C(=O)N(c3cccc(OC)c3)C(=O)N2C(C)C)cc1 (stereo not given)	0	0	0	0	0
O=C(O)COC(=O)Cc1ccccc1Nc1c(Cl)cccc1Cl	?	0	0	?	0
COc1ccc(CCN(C)C(=O)C2CCN(C(=O)Nc3ccccc3)CC2)cc1OC	0	-	-	0	-
C1CCc2c(nnc3c2-c2nonc2CC3)C1	2.08µM	0	0	0	0
Cc1ccc(-c2cc(C(=O)N(C)Cc3cnn(C)c3C)c3cc(Br)ccc3n2)cc1	?	0	0	9.28µM	0
Oc1ccc(-c2csc(-c3cccnc3)n2)c(O)c1	?	111	35	0	0
CCCN(CCC)CC(=O)Nc1cccc2c1OCO2	12µM	0	0	0	0
O=C(Nc1cccc2ncccc12)c1cc([N+](=O)[O-])ccc1Cl	11.7µM	0	0	0[0.00184 µM]	0
CN(Cc1nccn1C)C(=O)CC1C(=O)NCCN1Cc1ccc(F)cc1Cl (stereo not given)	0	0	0	0	0
O=C(CN(C(=O)Cn1nnc(-c2ccccc2F)n1)c1cnc2ccccc2c1)NCC1CCCO1 (stereo not given)	?	0	0	9.3µM	0
COc1ccccc1NS(=O)(=O)c1cccc(NC(=O)CCNC(=O)c2ccccc2OC)c1	12µM	-	-	9.3µM	-
FC(F)(F)c1ccc(C2[C@H]3CN(Cc4ccc(-c5ccccc5)cc4)[C@H](c4ccccc4)C34CC2(c2cccnc2)C4)cc1 (stereo not given in full)	0.41µM	0	0	3.3µM	0
Cc1cc(-c2n[nH]c(=S)n2-c2ccccc2C)cs1	0	0	0	0	10µM
O=C(OCC(=O)N1CCc2ccccc21)c1ccc[nH]c1=O	0	0	0	0	0
O=C(NCC(=O)N(c1cccnc1)C(C(=O)NC1CCCC1)c1ccc(F)cc1)c1ccco1 (stereo not given)	0[5.75 µM]	0	0	0	0
CC(=O)Nc1ccc(C(=O)NNC(=O)c2cccs2)cc1	?	0	0	0	0
O=C(Cn1cncn1)NCc1cc(F)ccc1F	?	0	0	0	0
SMILES	Pf growth 96h	Shiga toxin inh	Cycloheximide cs	Pf growth 48h	LmPK inhibitor
C=CCn1c(SCc2c(C)noc2C)nc2ccccc2c1=O	13.1µM	0	0	-	0
CC(C)n1c(CN(C)Cc2ccccc2)nc2c1c(=O)n(C)c(=O)n2C	?	0	0	0	0
Cc1c(Cl)cccc1NC(=O)CSc1nncn1-c1cccnc1	?	0	0	0	0
COC(=O)C1=CN(Cc2cccs2)C=C(C(=O)OC)C1c1cccc(Cl)c1	?	0	0	9.28µM	0
O=C(c1cccnc1)N1CCC(Oc2ccc(C(=O)N3CCCC(O)C3)cc2)CC1 (stereo not given)	?	0	0	0	0
COC(=O)c1c(N(S(C)(=O)=O)S(C)(=O)=O)sc2c1CCN(c1ncc(C(F)(F)F)cc1Cl)C2	0	0	0	-	0
Cc1ccc2c(c1)c1nnc(SCC(=O)N3CCCc4ccccc43)nc1n2CC(=O)O	0	76	32	0	4.5µM
CC(C)(C)C(=O)NC1CCN(S(C)(=O)=O)CC1	11.7µM	0	0	0	0
COc1ccc(NC(=O)CN2C(=O)NC3(CC(C)CC(C)(C)C3)C2=O)cc1S(=O)(=O)N1CCCCC1 (stereo not given)	?	-	-	13.1µM	-
O=C1C(Cl)=C(NC2CCCCC2)C(=O)N1c1ccc(Cl)cc1	9.3µM	53	25	?	0
CC(NS(=O)(=O)c1ccc(Br)cc1)C(=O)NCCc1ccccc1 (stereo not given)	0	0	0	0	0
O=C(COC(=O)c1c[nH]c(=O)[nH]c1=O)Nc1ccccc1F	?	0	0	0	0
Cc1cccc(Nc2nc(-c3cccs3)cs2)n1	0	68	46	0	0
N#C/C(=C\c1ccc(F)c(F)c1)C(=O)NC1CCCCC1	0	0	0	0	0
Clc1ccc(-c2csc(-c3ccno3)n2)cc1	0	0	23	0	0
NNC(=O)[C@H](Cc1ccccc1)NC(=O)Nc1ccc2c(c1)OCCO2	?	0	0	9.3µM	0
COc1cccc(NC(=O)c2cccc(Cl)c2)c1	0	-	-	0	-
CN(C(=O)c1cccnc1)c1nnc(-c2cnccn2)s1	?	0	27	0	0
CCn1c(=O)c(C(=O)CN2CCN(S(=O)(=O)c3ccc(C)cc3C)CC2)c(N)n(Cc2ccccc2)c1=O	8.28µM	0	0	?	0
COc1ccc(/C=N/N(C)C2=NCCN2)c(OC)c1OC	0	0	0	0	0
CCc1ccc(S(=O)(=O)N/N=C\c2ccc3c(c2)OCO3)cc1	0	0	0	0	0
Cc1cc(-n2nc3ccccc3n2)c(O)c([N+](=O)[O-])c1	0	0	0	0	0
Cc1sccc1/C=N/NC(=O)c1cccc2ccccc12	0	0	0	0	0
O=C(COC(=O)c1cc(F)cc(F)c1)NCCCc1ccccc1	0	0	0	0	0
COc1cc(C(=O)NCCOc2ccccc2C)c(Br)c(OC)c1OC	0	0	0	0	0
SMILES	Pf growth 96h	Shiga toxin inh	Cycloheximide cs	Pf growth 48h	LmPK inhibitor
Cc1ccc(C)c(-n2c(-c3csc(C)c3C)n[nH]c2=S)c1	0	0	0	?	7.08µM
CCCCN(CC)CCCNC(=O)c1ccc(CS(=O)(=O)c2ccccc2C)o1	0	0	0	0	0
Cc1cc(O)c(C(=O)/C=C/c2ccc(Cl)cc2)c(=O)o1	?	50	32	?	0
CC(C)(C)C(=O)NC(=S)Nc1ccccc1C(=O)NC1CCCCC1	0	0	0	0	0
CCCCCCn1c(NCC)nc2c1c(=O)n(C)c(=O)n2C	?	0	0	3.29µM	0
NNC(=O)C=C1CCN(c2ncc(C(F)(F)F)cc2Cl)CC1	0	0	18.3	0	0
Cc1ccc(C)n1NC(=O)c1ccccc1O	9.3µM	0	0	?	0
CCOc1ccc(N(C(=O)c2ccccc2Cl)C2=NC(C)(C)CS2)cc1	?	66	28	0	0
CCn1cc(C(=O)N2CCN(c3ccccc3F)CC2)c(=O)c2ccc(C)nc21	0	0	0	0	0
Cc1cc(O)ccc1N=Cc1c(C(F)(F)F)[nH][nH]c1=O	?	0	0	?	0
CCOc1ccc(N=C2Sc3nc4ccc(C)cc4cc3CN2CCOC)cc1	0	0	0	?	0
CC(C)c1ccc2[nH]c(O)c(N=NC(=O)c3cccc(S(=O)(=O)Nc4ccccc4Cl)c3)c2c1	0	0	0	0	0
CCCCN(CCCC)C(=S)N/N=C/c1c(C)[nH]n(-c2ccccc2)c1=O	0	0	0	?	0
